Assay results reported in ChEMBL document CHEMBL3988442, “University of Dundee, Small-Polar-MMV Screening Library” (2021).

Biological target: AMP-activated protein kinase, AMPK (Homo sapiens) (UniProt P54646+O43741+P54619+Q9UGJ0+Q9Y478+Q13131+Q9UGI9)
Test: AMP-dependent Kinase enzyme assay. An in vitro enzyme assay that detects ADP turnover that is directly proportional to AMPK activity. This uses naive AMPK that is activated during the assay with MK-8722
Assay type: functional
Design: scale not given: direction of the effect not stated beside the values
Conditions: 30 µM

SMILES	Percent Effect [%]
COCCCC1(CO)CCCN(C(=O)c2cnc(C3CC3)nc2)C1 (stereo not given)	2.98
Cc1ccnn1CCN1CCCC2(CCC(=O)N(C3CCCC3)C2)C1 (stereo not given)	15.1
CN(C)CCN(Cc1cccc(F)c1)C(=O)c1ccn(C)c(=O)c1	9.63
O=C1NC(C(=O)NCc2cccnc2Oc2ccccc2F)CO1 (stereo not given)	4.53
CS(=O)(=O)c1ccc(Cl)c(C(=O)NCCC2=CCCCC2)c1	-0.566
Cc1nc(S(=O)(=O)N2CCCCc3ccccc32)cn1C	0.965
Cc1cccc(C2(CNC(=O)c3ccnc(N(C)C)c3)CCOCC2)c1	-0.987
CC(Cc1cccc(F)c1)C(=O)NS(=O)(=O)c1cnn(C)c1 (stereo not given)	-5.21
Cc1cnn(C2CCCN(C(=O)c3cc(-c4cccs4)n[nH]3)C2)c1 (stereo not given)	-1.86
Cc1csc(N2CCC(CCN3CCCC3=O)CC2)n1	-12.1
Cc1nccn1CCN(C)C(=O)c1cn(-c2ccccc2)nn1	-5.19
COc1c(C)cnc(CN2CCCC2c2noc(C3CC3)n2)c1C (stereo not given)	-14.3
Cn1ncc2c(NC3CCSC3)nc(-c3ccncc3)nc21 (stereo not given)	9.02
CN(Cc1cnccn1)c1cncc(Br)c1	3.25
COc1ccc(N2CCN(Cc3noc(CC(C)C)n3)C(C)C2=O)cc1 (stereo not given)	0.845
CC(=O)N1CCC(Cc2ccc(-c3ccnn3C)nc2)CC1	-2.26
COC(=O)c1ccc(NC(=O)CCNCc2ccco2)cc1	2.04
COCCN(Cc1nccs1)c1nc2c(s1)c(C)nn2C	-10
O=C1NC(C(=O)NCc2cccnc2Oc2ccc(F)c(F)c2)CO1 (stereo not given)	0.367
Cc1cc(N2CCOC(c3ccc(N(C)C)cn3)C2)nc(N)n1 (stereo not given)	7.96

SMILES	Percent Effect [%]
CC(C)Cn1cc(NC(=O)c2cccc(N(C)C)c2)cn1	1.9
CC(CN1CCOCC1)n1cncc1-c1cnn(Cc2ccccc2)c1 (stereo not given)	2.92
CC(C)NC(=O)c1nc(Cn2c(C(F)(F)F)nc3ccccc32)no1	6.13
CC(C)Cc1ncc2c(n1)CN(c1cc(NCCO)nc(N)n1)C2	-165
COCCCNC(=O)Cc1nc(-c2ccncc2)n[nH]1	14.5
O=C(CN1CC(c2ccccc2)CC1=O)N1CCN(c2nccs2)CC1 (stereo not given)	15.4
CCc1n[nH]c(C(=O)NCCn2ccnc2C)c1C	-2.67
Cn1cc(NC(=O)N2CCCC2c2ccccn2)ccc1=O (stereo not given)	40.9
Cn1cc(S(=O)(=O)N(Cc2ccc(F)cc2F)C2CC2)cc1C(N)=O	3.23
COCCS(=O)(=O)NCc1ccc(N(C)C)c(C)c1	6.36
COC(=O)N1CCCCC1C(=O)N1CCCN(c2ccnc(C)c2)CC1 (stereo not given)	-3.17
O=C(c1cccc2ccnn12)N1CCCC1Cn1cccn1 (stereo not given)	-1.71
CCCOc1cc(CNC(=O)Nc2ccc(C)cc2)ccn1	1.3
Cc1ccc(CNCc2nccn2C)c(OC(C)(C)C)c1	-4.8
Cc1ccccc1C(=O)NCC(=O)NCc1ccccn1	17.3
CN(CCNC(=O)Nc1nccs1)Cc1ccc(F)cc1	-0.57
O=C(c1cnco1)N1CCC(Cc2cnc3ccccc3c2)CC1	18.4
COc1ncccc1N(C)C(=O)Cn1cc(-c2ccccc2)nn1	-1.29
CC(C(=O)NCc1ccc2c(c1)OCCO2)n1cncn1 (stereo not given)	-8.38
Cc1cc(CN(C)C(=O)Nc2ccccc2C)no1	9.79
